Experimental data as given in PubChem BioAssay (EPA / NIEHS).
Inconclusive results are not listed. Activity calls are given as the source filed them. How the source made its calls: active means hit-call score of the fitted dose curve at least 0.9, where 1 is the maximum; inconclusive means response in the unintended direction; inactive means score below 0.9.

What was measured:
[1] = TOX21_p53_BLA_p2_viability: Viability Assessment in the Tox21 HCT-116 p53 Agonism Beta-lactamase Assay, Phase 2 (AID 2283591);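 further: compound exposure lasted 16 h at 37 °C; actives lower the ATP signal meaning cytotoxicity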
Outline: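 HCT116 p53-bla cells, 4000/well, dosed after 5 h plating (217-fold dilution of DMSO stocks) and incubated 16 h at 37C. Viability taken as cellular ATP by CellTiter-Glo luminescence after 30 min RT; signal loss marks cytotoxicity.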

[2] = target: Cellular tumor antigen p53 (Homo sapiens) (UniProt P04637); experiment: TOX21_p53_BLA_p2_ratio: Tox21 HCT-116 p53 Agonism Beta-lactamase Assay, Ratio, Phase 2 (AID 2283592)
Sequence of Cellular tumor antigen p53 (Homo sapiens) (P04637 whole entry, looked up): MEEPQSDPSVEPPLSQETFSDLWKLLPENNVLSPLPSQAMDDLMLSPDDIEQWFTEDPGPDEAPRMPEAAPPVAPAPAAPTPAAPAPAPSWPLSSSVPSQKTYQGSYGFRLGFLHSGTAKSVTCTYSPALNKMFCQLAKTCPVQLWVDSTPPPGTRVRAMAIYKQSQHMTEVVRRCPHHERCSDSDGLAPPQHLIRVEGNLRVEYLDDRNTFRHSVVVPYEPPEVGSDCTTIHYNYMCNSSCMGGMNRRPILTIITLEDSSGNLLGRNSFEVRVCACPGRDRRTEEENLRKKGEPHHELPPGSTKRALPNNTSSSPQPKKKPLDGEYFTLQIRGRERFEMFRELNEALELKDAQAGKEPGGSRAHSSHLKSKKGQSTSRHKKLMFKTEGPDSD
Outline: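 Read-out is the blue/green (460/530 nm, 405 nm excitation) ratio after 2 h CCF4-AM loading, fitted as gain versus DMSO. Compounds, pinned at 217-fold dilution from DMSO stocks, stayed 16 h on HCT-116 beta-lactamase reporter cells seeded 5 h earlier.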

[3] = TOX21_p53_BLA_p4_viability: Viability Assessment in the Tox21 HCT-116 p53 Agonism Beta-lactamase Assay, Phase 4 (AID 2283597);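 further: hits lower the luminescence signal meaning cytotoxicity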
Outline: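 Cytotoxicity as reduced cellular ATP (CellTiter-Glo luminescence, 30 min room temperature), measured in the same wells following the CCF4 FRET p53 reading. Human HCT-116 cells received compounds in DMSO (217-fold dilution) for 16 h.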

[4] = target: Cellular tumor antigen p53 (Homo sapiens) (UniProt P04637); experiment: TOX21_p53_BLA_p5_ratio: Tox21 HCT-116 p53 Agonism Beta-lactamase Assay, Ratio, Phase 5 (AID 2283599)
Outline: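 HCT-116 p53-bla cells (4000/well) plated 5 h, dosed with compound (217-fold DMSO dilution) for 16 h at 37 C; CCF4-AM substrate 2 h at room temperature. Activity is the 460/530 nm emission ratio (405 nm excitation), fitted in gain-of-signal direction versus DMSO.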

[5] = target: Cellular tumor antigen p53 (Homo sapiens) (UniProt P04637); experiment: TOX21_p53_BLA_p4_ratio: Tox21 HCT-116 p53 Agonism Beta-lactamase Assay, Ratio, Phase 4 (AID 2283601)
Outline: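 HCT-116 p53 beta-lactamase reporter cells (4000/well) preincubated 5 h, then compound (217-fold dilution of DMSO stock) for 16 h at 37C. CCF4-AM substrate added 2 h at room temperature; 460/530 nm emission ratio fitted upward versus DMSO.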

[6] = TOX21_p53_BLA_p5_viability: Viability Assessment in the Tox21 HCT-116 p53 Agonism Beta-lactamase Assay, Phase 5 (AID 2283600)
Outline: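 Viability came from CellTiter-Glo ATP luminescence, read after 30 min at room temperature. Before this, HCT-116 p53-bla cells (4000/well) had 16 hours of compound exposure at 37C, with DMSO stocks diluted 217-fold on transfer.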

SMILES | outcome [1] | outcome [2] | outcome [3] | outcome [4] | outcome [5] | outcome [6] | AC50 [1] | AC50 [2] | AC50 [4] | AC50 [5]
Cc1cc(Cl)c(C)cc1Cl | inactive | inactive | inactive | inactive | inactive | – | – | – | – | –
CC1=C2[C@@H]([C@H](C)CC[C@H]2/C=C(\C)C(=O)O)[C@H](O)C1 | inactive | inactive | inactive | inactive | inactive | – | – | – | – | –
CN1[C@@H]2CC[C@H]1CC(NC(=O)n1c(=O)[nH]c3ccccc31)C2 (stereo partly specified) | inactive | inactive | inactive | inactive | inactive | – | – | – | – | –
COc1cc(-c2ccc(N=C=O)c(OC)c2)ccc1N=C=O | inactive | inactive | inactive | inactive | inactive | – | – | – | – | –
CC(C)NC(=O)c1ccccc1N | inactive | inactive | inactive | inactive | inactive | inactive | – | – | – | –
CC(=O)Oc1cccc(C(=O)O)c1OC(C)=O | inactive | inactive | inactive | inactive | – | inactive | – | – | – | –
CCC(C)=NO[Si](C)(ON=C(C)CC)ON=C(C)CC | inactive | inactive | inactive | inactive | inactive | inactive | – | – | – | –
C[C@H]1O[C@@H](n2cc(F)c(=O)[nH]c2=O)[C@H](O)[C@@H]1O | – | – | inactive | – | – | inactive | 17.9 µM (active) | 23 µM (active) | 24.4 µM (active) | 27.5 µM (active)
O=S(=O)(O)CCS | inactive | inactive | inactive | inactive | inactive | inactive | – | – | – | –
O=S(=O)(Cl)c1c(Cl)cccc1Cl | inactive | inactive | inactive | inactive | inactive | inactive | – | – | – | –
CC[C@H]1NC(=O)[C@@H](NC(=O)c2ncccc2O)[C@@H](C)OC(=O)[C@H](c2ccccc2)NC(=O)[C@@H]2CC(=O)CCN2C(=O)[C@H](Cc2ccccc2)N(C)C(=O)[C@@H]2CCCN2C1=O | inactive | inactive | inactive | inactive | – | inactive | – | – | – | –
CCc1cn([C@H]2C[C@H](O)[C@@H](CO)O2)c(=O)[nH]c1=O | inactive | inactive | inactive | inactive | inactive | inactive | – | – | – | –
CC(O)CN(C)C (stereo unspecified) | inactive | inactive | inactive | inactive | inactive | – | – | – | – | –
